Source: PubChem BioAssay
GDH-TPI inh = inhibits GDH-TPI coupling enzymes, artifact for Mtb FBA screen; GDH-TPI coupled enzyme counterscreen, NADH absorbance; inhibition, % at 4.8 µM; 360,000 compounds, 1.2% hits; AID 588335; in the data active = inhibition above about 30%;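 note: 0% = DMSO wells and 100% = wells lacking the enzyme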
BH1578 lux ind = induces V. cholerae light production without autoinducers | V. cholerae BH1578 lux reporter, luminescence, 6 h | activation, % at 18.7 µM | 350,000 compounds, 0.16% hits; in the data active = activation mostly above about 9.7%, no sharp cut-off
Mtb BioA inh = blocks M. tuberculosis BioA enzyme activity. purified M. tuberculosis BioA enzyme, plate reader. inhibition, % at 9.99 µM. 360,000 compounds, 0.096% hits; in the data active = inhibition above about 40%
Mtb FBA inh = inhibits M. tuberculosis FBA enzyme. 360,000 compounds, 2.3% hits. AID 588726. inhibition, % at 1 µM. purified M. tuberculosis FBA, fluorescence read-out; in the data active = inhibition above about 27%;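 note: 0% = vehicle and 100% = reference inhibitor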
Target sequence (P9WQA3 whole entry, looked up): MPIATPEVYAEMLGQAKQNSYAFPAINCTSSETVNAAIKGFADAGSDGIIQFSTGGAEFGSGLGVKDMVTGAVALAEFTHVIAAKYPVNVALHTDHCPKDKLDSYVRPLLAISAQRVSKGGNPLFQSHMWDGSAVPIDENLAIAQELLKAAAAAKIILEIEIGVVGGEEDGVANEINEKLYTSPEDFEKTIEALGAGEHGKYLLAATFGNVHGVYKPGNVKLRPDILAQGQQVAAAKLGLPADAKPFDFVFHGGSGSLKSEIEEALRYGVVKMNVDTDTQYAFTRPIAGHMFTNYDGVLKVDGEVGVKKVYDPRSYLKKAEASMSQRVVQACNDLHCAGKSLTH
Numbers without * were called inactive; i = inactive; x = no result shown; + = active, no number. A selection: hits, their analogues and other compounds. The true share with any hit is near 3%.

SMILES | GDH-TPI inh | BH1578 lux ind | Mtb BioA inh | Mtb FBA inh
C[C@H]1CCCCO[C@H](CN(C)C(=O)Nc2ccc3c(c2)OCO3)[C@@H](C)CN([C@@H](C)CO)C(=O)c2cc(NC(=O)c3ccncc3)ccc2O1 | x | x | 0.6 | x
CN(C)/C=C1/N=C(c2ccccc2)OC1=O | 52.2* | i | -0.5 | 0.0
CC(C)(C)CC(=O)Nc1cccc(-c2cn3cccnc3n2)c1 | 6.8 | -0.3 | x | +
O=C1N=C(N2CCCC2)S/C1=C\c1ccccc1 | 54.0* | i | -2.9 | -4.1
Cc1ccn2c(C(=O)N/N=C\c3ccccc3[N+](=O)[O-])c(C)nc2c1 | 44.4* | 1.9 | 0.1 | 8.8
O=S(=O)(c1cccc(-c2cn3cccnc3n2)c1)N1CCOCC1 | 27.4 | i | -1.1 | +
O=C(c1cccc(Cl)c1)N1CCN(c2ccc(N3CCOCC3)nn2)CC1 | 9.3 | i | 5.9 | 24.3
COc1ccc(/C=N/NC(=O)c2cc3c(ccc4ccccc43)o2)cc1OC | 25.8 | -0.3 | -0.8 | 6.7
COc1cc(OC)cc(C(=O)Nc2nc3ccc(S(C)(=O)=O)cc3s2)c1 | 29.8 | 2.3 | -0.5 | 2.0
N#Cc1cc(C#N)c(N2CCN(c3ccccn3)CC2)nc1N | 32.2* | i | x | 0.2
C[C@@H]1CN([C@H](C)CO)C(=O)c2cc(-c3ccccc3)cnc2O[C@@H]1CN(C)C(=O)NC1CCCC1 | x | x | 1.3 | x
CC(=O)NN1C(=O)/C(=C\c2ccc(O)cc2)SC1=S | 10.1 | -0.2 | -11.7 | -16.3
Cc1c(/C=N/NC(=O)COc2ccccc2[N+](=O)[O-])c2ccccc2n1C | 34.2* | -0.2 | x | -4.1
CCOC(=O)C1CCCN(CC(=O)/C=C2/N(C)c3ccccc3C2(C)C)C1 (configuration not stated) | 30.7* | i | -1.1 | 6.0
Cn1c2ccccc2c(=O)c2cc(NCCCN3CCOCC3)ccc21 | 22.9 | i | -0.2 | +
Cc1cc(=O)oc2c3c(cc(OCC(=O)NCCCn4ccnc4)c12)OC(C)(C)CC3 | 12.5 | -0.2 | 19.7 | +
CSc1c2c([nH]c(=O)c1C#N)-c1ccccc1CC2 | x | x | x | 174.9*
CNC(=O)c1cc2c(=O)n3cc(C)ccc3nc2n(C(C)C)c1=N | 11.3 | -0.3 | -0.1 | +
COc1cc(/C=N/NC(=O)c2cc3c(ccc4ccccc43)o2)cc(OC)c1O | 49.0* | -11.1 | 0.0 | 5.2
COc1ccc(/C=C/C(=O)OCC(=O)c2c(N)n(C)c(=O)n(C)c2=O)cc1 | 16.2 | i | -4.4 | -4.3
CCOC(=O)c1[nH]c2cc3c(cc2c1NC(=O)CN1CCN(CCO)CC1)OCO3 | 46.2* | i | 0.2 | 129.8*
CCOc1ccc(/C=N/Nc2ccccn2)cc1OC | 18.5 | -0.7 | x | -13.2
COC(=O)N/N=C/c1c(C)c(C(=O)c2ccc(F)cc2)n2ccccc12 | 17.4 | -0.3 | 0.3 | -10.6
COc1ccc(Cn2cnc3c4cc(F)ccc4n(C)c3c2=O)cc1 | 0.7 | 0.2 | -0.9 | 4.8
Cc1ccc(/C=N/Nc2nc3ccccc3[nH]2)s1 | 39.3* | -0.3 | -1.3 | 1.0
SMILES | GDH-TPI inh | BH1578 lux ind | Mtb BioA inh | Mtb FBA inh
CCc1cc(N2CCOCC2)cc2c1[nH]c1ccccc12 | -1.9 | -0.2 | 0.4 | 96.0*
COc1ccc2[nH]c(C(=O)Nc3ccc(C)c(F)c3)cc2c1 | 6.4 | -0.5 | x | 3.7
O=C(NN=Cc1c(F)c(F)c(F)c(F)c1F)c1ccc(NS(=O)(=O)c2cccs2)cc1 | 36.1* | i | -1.7 | -4.4
Cc1c(/C=N/NC(N)=O)c2ccccn2c1C(=O)c1ccncc1 | 55.8* | i | 1.6 | 1.1
N#Cc1nc(-c2ccco2)oc1NCc1cccnc1 | 15.9 | 1.7 | x | 23.2
CC1=CN2C(=N)/C(=C/c3ccc([N+](=O)[O-])o3)C(=O)N=C2S1 | 9.0 | -3.3 | x | -3.0
Cc1ccc2nc(-c3cccc(Br)c3)cc(C(=O)NCC3CCCO3)c2c1 (configuration not stated) | 16.8 | -0.9 | 0.3 | 5.9
Cc1cc(C)c2c(N)c(C(=O)Nc3ccccc3Cl)sc2n1 | 6.1 | -0.4 | 1.3 | 32.8*
Cc1cc(O)cc(O)c1C(=O)Cc1ccccc1 | 6.9 | -0.3 | x | 0.4
CCOc1cc(/C=N\Nc2ncc(F)c(N3CCOCC3)n2)ccc1Oc1nc(Cl)ncc1F | 32.7* | -1.0 | x | -2.6
Cc1c(CCC(=O)NC2CC2)c(=O)oc2c(C)c(O)ccc12 | 20.6 | -0.5 | -1.6 | +
COc1ccc(-n2nnc3c(SC(C(C)=O)C(=O)N(C)C)ncnc32)cc1 (configuration not stated) | 32.2* | i | 2.9 | -1.5
CNc1ccc(-c2cccc(CO)c2)cn1 | 7.1 | i | 0.1 | 171.3*
COc1ccc(-c2cc(=O)c3c(O)cc(O)cc3o2)cc1 | 33.7* | -0.3 | -2.6 | 2.3
